Source: PubChem BioAssay (Tox21)
Several values for one entry are separate records, joined by “and”; a condition that tells them apart may be missing. Equal values may be shown once. Inconclusive results are not listed. A number with no mark means an inactive call. Activity calls are given as the source filed them. Calls come from the whole dose curve.

test: p53 small molecule agonists, cell-based qHTS assay with rat liver microsomes (AID 1963578); conditions: HCT-116 p53RE-bla, beta-lactamase ratio, 16 h; series mostly up to 66 µM; activation: at the top concentration; note: potency is the fitted concentration of half-maximal effect
Summary of the method: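 Cells carrying a p53 response element–beta-lactamase reporter were plated and rested 5 h, then dosed with compound in DMSO plus rat liver microsomes and NADPH, each at 0.5 mg/mL final. After 16 h at 37 C, LiveBLAzer substrate was added for 2 h.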
% is set by controls: 0 for no effect and ±100 for the full control effect.

Point of comparison: `CC(=O)c1ccc2c(c1)CCCC2`, “activation” value -4%. Against it:
- N#CCc1cccc(C(F)(F)F)c1 — higher, 0.306%
- CC(C)(c1cc(Br)c(O)c(Br)c1)c1cc(Br)c(O)c(Br)c1 — higher, 16.1%
- CC(=O)C(C)O (centres undefined) — higher, 0.579%
- CO[Si](CCCNCCNCCN)(OC)OC — higher, 1.28%
- NC(=O)c1cccc([N+](=O)[O-])c1 — higher, 1.45%
- CCCC(O)C(O)CO (centres undefined) — higher, 1.21%
- O=C(O)c1ccc(O)cc1O — higher, -0.202%
- C[Si](C)(C)Cl — higher, 0.632%
- COC(=O)c1c(Cl)c(Cl)c(C(=O)OC)c(Cl)c1Cl — higher, -2.08%
- Cc1ccc2n[nH]nc2c1 — higher, -2.84%
- CCCOC(=O)C(C)O (centres undefined) — higher, 0.0937%

Point of comparison: `Clc1ccccc1-c1nc(-c2ccncc2)no1`, “activation” value 0.361% [at 30.3 µM]. Against it:
- CCOc1cc(NC(C)=O)ccc1C(=O)OC — lower, -3.35% [at 30.3 µM]

With `Nc1c2ccccc2nc2ccccc12` the Potency was 40.3 µM (active).

test: p53 small molecule agonists, cell-based qHTS assay with human liver microsomes: qHTS cell viability counter screen (AID 1963579); conditions: p53RE-bla HCT-116 viability, ATP luminescence, 16 h, HLM; series mostly up to 66 µM; activity change, negative = cytotoxicity: at the top concentration; note: nearly all actives have a fitted effect of over 45% in size; note: potency is the fitted concentration of half-maximal effect
Summary of the method: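 Cytotoxicity counter screen: p53RE-bla, 4,000 cells/well; 5 h settle, 37 C/5% CO2; cpd + HLM 0.5 mg/mL + NADPH 0.5 mg/mL (final); 16 h, 37 C; CellTiter-Glo, 30 min RT, luminescence.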

With `COC(=O)N[C@H](C(=O)N[C@@H](Cc1ccccc1)[C@@H](O)CN(Cc1ccc(-c2ccccn2)cc1)NC(=O)[C@@H](NC(=O)OC)C(C)(C)C)C(C)(C)C` the “activity change, negative = cytotoxicity” value was 27.6% [at 30.3 µM].

Point of comparison: `O=C(O)c1ccc(O)cc1O`, “activity change, negative = cytotoxicity” value -7.95%. Against it:
- COC(=O)Nc1nc2ccc(Sc3ccccc3)cc2[nH]1 — higher, 7.76%
- CC(=O)C(C)O (centres undefined) — higher, -0.29%
- C[Si](C)(C)Cl — higher, -4.02%

With `N#CCc1cccc(C(F)(F)F)c1` the Potency was 40.8 µM (active).
For `CC(C)(c1cc(Br)c(O)c(Br)c1)c1cc(Br)c(O)c(Br)c1`, the Potency was 16.2 µM (active) and 36.3 µM (active).
In the case of `Nc1c2ccccc2nc2ccccc12`, the Potency is reported as “inactive”.

test: p53 small molecule agonists, cell-based qHTS assay with rat liver microsomes: qHTS cell viability counter screen (AID 1963580); conditions: p53RE-bla HCT-116 + rat microsomes, ATP viability, 16 h; series mostly up to 66 µM; activity change, negative = cytotoxicity: at the top concentration; note: nearly all actives have a fitted effect of over 45% in size
Summary of the method: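 After the beta-lactamase ratio was read, CellTiter-Glo was added to the same wells and luminescence measured at 30 min; cells had been treated 16 h at 37 C with compounds, rat liver microsomes and NADPH (0.5 mg/mL final each).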

Point of comparison: `CCCC(O)C(O)CO` (centres undefined), “activity change, negative = cytotoxicity” value 10.9%. Against it:
- OCCOc1ccc(OCCO)cc1 — lower, -6.22%
- CCc1ccc(C)nc1 — lower, 2.56%
- C/C=C(\C)C(=O)OC/C=C(\C)CCC=C(C)C — lower, 0.411%
- CC(=O)/C=C/C1C(C)=CCC(C)C1(C)C (centres undefined) — lower, 10.2%
- C=C(C)C(=O)OCCCCCCOC(=O)C(=C)C — lower, -8.27%
- O=C1CCN(c2ccccc2)N1 — lower, 9.74%
- Clc1nc2ccccc2s1 — lower, 1.79%
- CCCCC(CC)CCC(CC(C)C)OS(=O)(=O)O (centres undefined) — higher, 14.1%
- CSc1cnccn1 — lower, 1.62%
- CCCCCCCOC(=O)c1ccccc1C(=O)OCCCCCCC — lower, 2.82%
- CC1CC(=O)CC(C)(C)C1 (centres undefined) — lower, 0%
- O=[Si]=O — lower, -18.6%
- CO[Si](CCCNCCNCCN)(OC)OC — lower, 5.31%
- CC(=O)c1ccc2c(c1)CCCC2 — lower, -0.885%
- NC(=O)c1cccc([N+](=O)[O-])c1 — lower, 1.81%
- Cc1ccc2n[nH]nc2c1 — lower, 4.35%
- CCCOC(=O)C(C)O (centres undefined) — lower, -10.8%

With `N#CCC(=O)O` the Potency was “inactive”.
For `COC(=O)c1c(Cl)c(Cl)c(C(=O)OC)c(Cl)c1Cl`, the Potency was “inactive”.

Point of comparison: `CN1N=C(C(N)=O)CCC1=O`, “activity change, negative = cytotoxicity” value -0.581% [at 30.3 µM]. Against it:
- Nc1ncnc2c1ncn2[C@@H]1O[C@H](COP(=O)(O)O)[C@@H](O)[C@H]1O — higher, 6.17% [at 30.3 µM]
- Cc1cccc(C)c1NC(=O)CC12CCCN1CCC2 — lower, -10.8% [at 30.3 µM]
- CC(=O)N1CCN(c2ccc(O)cc2)CC1 — lower, -2.91% [at 30.3 µM]
- Cl/C(=C\n1cncn1)c1ccc(Cl)cc1Cl — higher, 13.7% [at 30.3 µM]
- COc1cc(C(=O)N2CCCCCCC2)cc(OC)c1OC — higher, 0.0541% [at 30.3 µM]
- CCCCCCCC(OC)OC — higher, 2.22% [at 30.3 µM]
- NS(=O)(=O)c1cc2c(cc1Cl)NC(CC1CCCC1)NS2(=O)=O (centres undefined) — higher, 12.5% [at 30.3 µM]
- Clc1ccccc1-c1nc(-c2ccncc2)no1 — lower, -6.5% [at 30.3 µM]
- CCOc1cc(NC(C)=O)ccc1C(=O)OC — lower, -11.4% [at 30.3 µM]

`CN(C)c1ccc(/C=C/c2ccc([N+](=O)[O-])cc2)cc1` gave an activity change, negative = cytotoxicity of -5.21% [at 5.99 µM].

test: p53 small molecule agonists, cell-based qHTS assay: qHTS cell viability counter screen (AID 1963581); conditions: p53RE-bla HCT-116 viability, ATP luminescence, 16 h; series mostly up to 66 µM; activity change, negative = cytotoxicity: at the top concentration; note: nearly all actives have a fitted effect of over 45% in size; note: potency is the fitted concentration of half-maximal effect
Summary of the method: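 Luminescence from CellTiter-Glo, reflecting ATP content, serves as the cytotoxicity measure; it is taken after the 2 h reporter substrate step in HCT-116 p53RE-bla cells dosed for 16 h at 37 C.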

Point of comparison: `C/C=C(\C)C(=O)OC/C=C(\C)CCC=C(C)C`, “activity change, negative = cytotoxicity” value -8.75%. Against it:
- OCCOc1ccc(OCCO)cc1 — higher, 0%
- CCc1ccc(C)nc1 — higher, -3.88%
- CC(=O)/C=C/C1C(C)=CCC(C)C1(C)C (centres undefined) — higher, -8.4%
- C=C(C)C(=O)OCCCCCCOC(=O)C(=C)C — lower, -14.7%
- O=C1CCN(c2ccccc2)N1 — higher, 1.67%
- Clc1nc2ccccc2s1 — higher, -6.02%
- CCCCC(CC)CCC(CC(C)C)OS(=O)(=O)O (centres undefined) — higher, -3.34%
- CSc1cnccn1 — lower, -8.86%
- CCCCCCCOC(=O)c1ccccc1C(=O)OCCCCCCC — higher, -7.65%
- CC1CC(=O)CC(C)(C)C1 (centres undefined) — higher, 0.962%
- O=[Si]=O — lower, -14.9%
- CC(=O)C(C)O (centres undefined) — lower, -12.7%
- CO[Si](CCCNCCNCCN)(OC)OC — higher, 27.3%
- CC(=O)c1ccc2c(c1)CCCC2 — higher, 26.8%
- NC(=O)c1cccc([N+](=O)[O-])c1 — higher, 0%
- CCCC(O)C(O)CO (centres undefined) — higher, 5.36%
- O=C(O)c1ccc(O)cc1O — higher, 4.54%
- Cc1ccc2n[nH]nc2c1 — higher, 6.83%
- CCCOC(=O)C(C)O (centres undefined) — higher, -0.757%

For `N#CCC(=O)O`, the Potency was “inactive”.
For `CC(C)(c1cc(Br)c(O)c(Br)c1)c1cc(Br)c(O)c(Br)c1`, the Potency was 36.2 µM (active) and 40.7 µM (active).
For `COC(=O)c1c(Cl)c(Cl)c(C(=O)OC)c(Cl)c1Cl`, the Potency was “inactive”.

Point of comparison: `CC(=O)N1CCN(c2ccc(O)cc2)CC1`, “activity change, negative = cytotoxicity” value -0.657% [at 30.3 µM]. Against it:
- Nc1ncnc2c1ncn2[C@@H]1O[C@H](COP(=O)(O)O)[C@@H](O)[C@H]1O — higher, -0.231% [at 30.3 µM]
- Cc1cccc(C)c1NC(=O)CC12CCCN1CCC2 — lower, -10.2% [at 30.3 µM]
- Cl/C(=C\n1cncn1)c1ccc(Cl)cc1Cl — lower, -15.7% [at 30.3 µM]
- COc1cc(C(=O)N2CCCCCCC2)cc(OC)c1OC — lower, -3.06% [at 30.3 µM]
- CN1N=C(C(N)=O)CCC1=O — higher, 11.8% [at 30.3 µM]
- CCCCCCCC(OC)OC — higher, 2.78% [at 30.3 µM]
- NS(=O)(=O)c1cc2c(cc1Cl)NC(CC1CCCC1)NS2(=O)=O (centres undefined) — higher, 4.89% [at 30.3 µM]
- Clc1ccccc1-c1nc(-c2ccncc2)no1 — lower, -10% [at 30.3 µM]
- Nc1c2ccccc2nc2ccccc12 — higher, 10.1% [at 30.3 µM]
- CCOc1cc(NC(C)=O)ccc1C(=O)OC — lower, -1.2% [at 30.3 µM]

`CN(C)c1ccc(/C=C/c2ccc([N+](=O)[O-])cc2)cc1` gave an activity change, negative = cytotoxicity of -1.3% [at 5.99 µM].
